ADAM10 inh – inhibitors of human ADAM10; inhibition, % at 7 µM; 370,000 compounds, 0.62% hits; recombinant ADAM10, EDANS/DABCYL FRET peptide cleavage, 3 h; O14672; AID 720582;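 active = inhibition above a per-campaign cutoff equal to the mean of compounds falling between control-based bounds plus 3 SD, cut at about 20% in these data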
Target sequence (O14672 214-748 limits assumed): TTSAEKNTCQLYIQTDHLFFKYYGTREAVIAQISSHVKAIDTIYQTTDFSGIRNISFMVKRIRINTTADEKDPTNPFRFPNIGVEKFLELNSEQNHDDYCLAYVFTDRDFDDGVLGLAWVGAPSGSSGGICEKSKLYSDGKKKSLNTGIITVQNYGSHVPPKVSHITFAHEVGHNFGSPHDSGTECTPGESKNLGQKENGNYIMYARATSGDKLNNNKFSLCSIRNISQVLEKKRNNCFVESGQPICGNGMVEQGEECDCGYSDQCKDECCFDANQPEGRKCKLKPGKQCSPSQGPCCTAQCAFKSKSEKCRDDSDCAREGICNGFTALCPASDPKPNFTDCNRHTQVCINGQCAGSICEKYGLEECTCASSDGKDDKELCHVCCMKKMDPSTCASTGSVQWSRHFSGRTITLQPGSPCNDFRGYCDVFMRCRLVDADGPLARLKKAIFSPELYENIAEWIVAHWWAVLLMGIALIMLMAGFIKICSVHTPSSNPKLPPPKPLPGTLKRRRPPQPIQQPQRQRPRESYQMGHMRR
FAS-TE inh – FAS thioesterase (human) inhibition | P49327 | recombinant FAS-TE, OMFH fluorogenic substrate, fluorescence endpoint | inhibition, % at 15 µM | 360,000 compounds, 0.67% hits | AID 602261;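 active = compounds whose normalised, plate-corrected inhibition of enzyme fluorescence in the single-dose primary screen is 50% or more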
NR3A LBD binder – NR3A (human) ligand-binding domain modulation; NR3A LBD differential scanning fluorimetry, Tm shift; 0% = protein alone, 100% = glycine-bound protein; Tm shift relative to glycine control, % at 25 µM; 340,000 compounds, 2.5% hits; AID 1259313;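 active = melting temperature shift of at least 10% of the positive control shift, at one fixed dose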
KLK7 zymogen act – activators of human kallikrein-7 zymogen. 370,000 compounds, 0.9% hits. activation, % at 7 µM. P49862. purified proKLK7, EDANS-DABCYL substrate fluorescence; 100% is mature enzyme control, 0% vehicle. AID 652039;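 active = activation above the mean of all tested compounds plus 3 SD, computed per campaign excluding outliers beyond control limits, cut at about 13% in these data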
ADAM17 inh – inhibitors of human ADAM17; P78536; AID 720648; inhibition, % at 6.95 µM; recombinant ADAM17, EDANS/DABCYL FRET peptide cleavage; 370,000 compounds, 0.83% hits;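 active = inhibition above the mean of compounds lying between control limits plus 3 SD, set per campaign, cut at about 8.5% in these data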
Hits are given with their value; n = inactive; x = not tested or not shown. In the library only some 4.6% were active in any assay of this set; here they are far more common.

SMILES	ADAM10 inh	FAS-TE inh	NR3A LBD binder	KLK7 zymogen act	ADAM17 inh
O=C(CSc1nnc(-c2c[nH]c3ccccc23)o1)c1ccc(-c2ccccc2)cc1	n	n	24.2	n	n
C/C(=N\Nc1cc(C)nc(-c2ccccc2O)n1)c1ccccc1	n	n	14	n	n
Cc1cccc(NC(=O)Cn2c(O)c(N=NC(=O)c3ccccc3O)c3ccccc32)c1	n	n	21	n	n
O=C1N=c2ccccc2=C1c1sc(Nc2ccc(O)cc2)nc1O	n	n	13.2	n	n
Cc1cc(=O)[nH]c2cc(O)ccc12	n	n	n	n	n
N[C@H]1CC[C@@H]2SC[C@@H](C(=O)O)N2C1=O	n	x	x	n	n
O=C(Nc1ccc(-c2nc3ccccc3o2)cc1)c1ccc(N2C(=O)C3C4C=CC(C4)C3C2=O)cc1 (stereo unspecified)	n	n	18	n	n
Nc1cc(Cl)ccc1C(=O)OCC(=O)NC1CCS(=O)(=O)C1 (stereo unspecified)	n	n	n	n	n
COc1ccc(-n2c(SCC(=O)N3CCCC3)nnc2-c2ccncc2)cc1	n	x	x	n	n
Cc1ccc(Cn2c(=N)c(C(=O)NCCN3CCOCC3)cc3c(=O)n4ccccc4nc32)cc1	n	n	n	n	n
O=C(Nc1ccc(F)c(Cl)c1)c1nsc(Cl)c1Cl	n	n	15	n	n
Cc1ccc(NC(=S)Nc2nc(CC(=O)Nc3ccccc3)cs2)cc1	n	n	17	n	n
CCOc1cc(C(=O)O)cc(Cl)c1OC	n	n	21.4	n	n
COc1cc(/C=C2\SC(=S)N(CCCCC(=O)O)C2=O)ccc1OS(=O)(=O)c1ccc(C)cc1	n	n	31	n	n
CCOC(=O)c1ccc(/C=C2/C=C(c3ccccc3)N(c3ccc(Cl)c(C(=O)O)c3)C2=O)cc1	n	n	21	n	n
CCOC(=O)[C@]12CCCCC/C=C\1N(CCc1ccc(Cl)cc1)C(=O)[C@H]2CC(=O)NCC12CC3CC(CC(C3)C1)C2	n	x	x	n	n
CN(c1ccc(C(=O)Nc2ccccc2C(=O)N2CCCC2)cc1)S(C)(=O)=O	n	n	15	n	n
COCC1CN(CCc2ccc(F)cc2)S(=O)(=O)c2c(OCCN3C(=O)[C@@H]4[C@H](C3=O)[C@@H]3C=C[C@H]4C3)cccc2O1 (stereo partly specified)	n	x	x	n	n
Cc1c(C(=O)Nc2ccc3c(c2)OCCO3)sc2nc(-c3ccccc3)cn12	n	n	27	n	n
COC(=O)c1ccc(COC(=O)CSCC(=O)Nc2ccc(C)cc2C)cc1	n	n	n	n	n
O=C(N/N=C/c1ccccc1O)C(=O)N1CCCCCC1	n	n	11	n	n
CN1C2=N[C@H](c3ccccc3)CC(=O)N2/C(=C\c2ccccc2)C1Cc1ccccc1 (stereo partly specified)	n	x	x	n	n
Cc1occc1C(=O)N1CCN(c2ccccc2)CC1	n	n	11.5	n	n
CCCC1CCC2(CC1)CCC2OC(=S)Nc1ccc(I)cc1 (stereo unspecified)	n	x	x	x	n
CC1CCc2[nH]c3ccc(C(=O)O)cc3c2C1 (stereo unspecified)	n	n	n	n	n
SMILES	ADAM10 inh	FAS-TE inh	NR3A LBD binder	KLK7 zymogen act	ADAM17 inh
O=C(Nc1ccccc1Cl)c1cccs1	n	n	n	n	n
CC(=NNC(=S)Nc1ccccc1Cl)c1ccccn1	n	n	n	n	n
CCOc1ccc(/C=C(\C(=O)O)c2ccc(S(=O)(=O)N3CCCCC3)s2)cc1OC	n	n	18	n	n
COC(=O)[C@]12C[C@H](CC(=O)N3CCSCC3)C(=O)N(Cc3cccc4ccccc34)C1=C[C@H](COCc1ccccc1)O[C@@H]2C	n	x	x	n	n
Clc1ccc2c(c1)c1cc(Cl)ccc1n2CN1CCOCC1	n	n	11	n	n
Cc1ccccc1/C=N/n1c(-c2ccccn2)n[nH]c1=S	n	n	11	n	n
Cc1ccc(-n2nnnc2SCC(=O)NC2CCS(=O)(=O)C2)c(C)c1 (stereo unspecified)	n	n	19	n	n
N#CCCn1cc(/C=C2\NC(=S)N(c3ccccc3)C2=O)c(-c2ccc(-c3ccccc3)cc2)n1	n	n	22	n	n
COc1ccc(-c2cc(C(F)(F)F)n3nc(N)nc3n2)cc1	x	n	n	x	x
CCN1C2=NCCCN2c2ccccc21	n	n	11	n	n
O=C1c2ccccc2C(=O)c2cc(N3CCCCC3)ccc21	n	n	38	n	n
CCCCOc1ccc(C(=O)NC2CCCCN(CCC)C2=O)cc1 (stereo unspecified)	n	x	x	n	n
Cc1c(O)ccc2c(CC(=O)N[C@@H](Cc3c[nH]c4ccccc34)C(=O)O)cc(=O)oc12	n	n	n	n	n
Cc1ccc(CN2CCCCC(NC(=O)c3ccccc3C)C2=O)cc1 (stereo unspecified)	n	x	x	n	n
Cc1ccc(-c2[nH]nc3c2C(c2ccsc2)C(C#N)=C(N)O3)cc1 (stereo unspecified)	n	n	12	n	n
O=C(NC(Cc1c[nH]c2ccccc12)C(=O)N/N=C/c1cccc2ccccc12)c1cccs1 (stereo unspecified)	n	n	19	n	n
O=C(NC1CCCCN(Cc2cccc(F)c2)C1=O)c1ccc(-c2ccccc2)cc1 (stereo unspecified)	n	x	x	n	n
CC(C)CN1C(=O)[C@@]2(CC(=O)N(C)C2c2ccccc2)c2cc(-n3cc(CCc4ccccc4)nn3)ccc21 (stereo partly specified)	n	x	x	n	n
O=C(/C=C/c1cccnc1)c1ccc(NC(=O)c2cccc(Br)c2)cc1	n	n	26	n	n
COC(=O)C1=C(C)N(C)C(=NCc2ccccc2C(F)(F)F)NC1c1ccc(Cl)cc1 (stereo unspecified)	n	x	x	n	n
O=C(Nc1ccc2oc(-c3ccccc3Cl)nc2c1)c1cncc(Br)c1	n	n	12	n	n
O=c1c2ccccc2[nH]c2ccc(F)cc12	n	n	11.4	n	n
Oc1ccc(/C=N/Nc2ccnc3cc(Cl)ccc23)c(O)c1O	n	n	18	n	n
COc1cc(/C=N/NC(N)=S)ccc1OCc1ccc(C)cc1	n	n	25	n	n
O=C(CCCN1C(=O)/C(=C\c2cccs2)SC1=S)Nc1cccnc1	n	n	13.4	n	n
SMILES	ADAM10 inh	FAS-TE inh	NR3A LBD binder	KLK7 zymogen act	ADAM17 inh
O=C(CSc1nc2[nH]ncc2c(=O)[nH]1)Nc1ccc(Cl)cc1	n	n	25	n	n
Cc1ccc(NC(=O)c2ccc(NS(=O)(=O)c3cccc4cccnc34)cc2)cc1	x	n	28	x	x
O=C(Nc1ccccc1C(=O)OCC(=O)c1c[nH]c2ccccc12)c1ccco1	n	n	26	n	n
C[C@H](O)[C@@H]1CN2CCc3c([nH]c4cccc(-c5ccc6c(c5)OCO6)c34)[C@@H]2C[C@@H]1N(C)C(=O)c1ccco1	n	x	x	n	n
Cc1cc(C(C)(C)C)cc(S(=O)(=O)Nc2ccc(O)c(C(=O)O)c2)c1C	n	n	n	n	n
O=C(CSc1nc2ccccc2[nH]1)Nc1nc(-c2ccc(Br)cc2)cs1	n	n	34.5	n	n
COc1ccc(Cn2c(C(C)C)nc3sc4ccccc4c(=O)c3c2=O)cc1	n	n	n	n	n
